Source: PubChem BioAssay (several laboratories)
A selection: hits, their analogues and other compounds. The true share with any hit is near 3.5%.
Rv3671c inh: Rv3671c (M. tuberculosis) protease inhibition; 0.048% of 320,000 active; inhibition, % at 5.96 µM; AID 2606; in the data active = inhibition above about 38%;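 note: extracellular domain of Rv3671c used as enzyme; 0% = enzyme with DMSO and 100% = no enzyme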
Target sequence (P9WHR9 whole entry, looked up, the tested form may be a part): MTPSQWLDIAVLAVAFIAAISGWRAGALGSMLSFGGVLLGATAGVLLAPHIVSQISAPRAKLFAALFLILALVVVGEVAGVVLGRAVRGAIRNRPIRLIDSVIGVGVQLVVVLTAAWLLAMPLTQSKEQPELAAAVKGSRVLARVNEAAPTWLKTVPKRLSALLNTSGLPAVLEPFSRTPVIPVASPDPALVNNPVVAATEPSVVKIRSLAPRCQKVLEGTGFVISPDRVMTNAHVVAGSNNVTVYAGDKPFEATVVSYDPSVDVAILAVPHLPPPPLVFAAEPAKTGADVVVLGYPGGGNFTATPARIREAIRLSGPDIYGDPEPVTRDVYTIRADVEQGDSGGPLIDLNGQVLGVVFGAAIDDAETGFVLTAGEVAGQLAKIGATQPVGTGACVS
Mtb UGM inh: Mtb UDP-galactopyranose mutase inhibition; P9WIQ1; purified UGM, fluorescence polarization probe displacement; inhibition, % at 10 µM; 0.06% of 320,000 active; AID 504406; in the data active = inhibition above about 10%, passing the limit was not always enough
Mtb hypoxia rep: Mtb hypoxia fluorescent reporter inhibition; M. tuberculosis hypoxia-regulated fluorescent reporter, fluorescence; fluorescence inhibition, % (test concentration not listed); 0.1% of 300,000 active; in the data active = fluorescence inhibition mostly above about 23%, no sharp cut-off; inactive = mostly below about 17%
Mtb FBA inh: inhibitors of M. tuberculosis fructose-bisphosphate aldolase; purified M. tuberculosis FBA, fluorescence read-out; inhibition, % at 1 µM; AID 588726; 2.3% of 360,000 active; P9WQA3; in the data active = inhibition above about 27%;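 note: 0% = vehicle and 100% = reference inhibitor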
FadD28 FP inh: M. tuberculosis FadD28 bisubstrate binding inhibition; FadD28 bisubstrate probe binding, fluorescence polarization; inhibition, % at 12.5 µM; 0.22% of 360,000 active; AID 588549; in the data active = inhibition above about 8.5%, passing the limit was not always enough
GDH-TPI counter: GDH-TPI coupled enzyme inhibition counter-screen; GDH-TPI coupled enzyme counterscreen, NADH absorbance; inhibition, % at 4.8 µM; 1.2% of 360,000 active; AID 588335; in the data active = inhibition above about 30%;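 note: 0% = DMSO wells and 100% = wells lacking the enzyme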
* hit, by the source's call.

How did O=C(O)c1ccc(N/N=C/c2cn(Cc3ccccc3F)c3ccccc23)cc1 do in these assays?
Rv3671c inh: -35; Mtb UGM inh: -2; Mtb FBA inh: 11; FadD28 FP inh: 13*; GDH-TPI counter: 42*

Results for O=C(Nc1cccc(C(=O)O)c1)C(=Cc1ccccc1)NC(=O)c1ccccc1 ?
Mtb hypoxia rep: 13

How did CCN(C(=O)COC(=O)c1cc(=O)[nH]c2ccccc12)c1c(N)n(Cc2ccccc2)c(=O)[nH]c1=O do in these assays?
Mtb hypoxia rep: -5; Mtb FBA inh: 9; FadD28 FP inh: -1; GDH-TPI counter: -2

What do the screens show for `COC(=O)Cc1c(C)c2ccc(OCC(=O)N3CCCC3)c(C)c2oc1=O`?
Rv3671c inh: 2; Mtb UGM inh: -1; Mtb hypoxia rep: 7; Mtb FBA inh: 151*; FadD28 FP inh: 0; GDH-TPI counter: 22

What do the screens show for `CC(=NNC(=O)c1cc(C)nc2ccccc12)c1ccco1`?
Mtb hypoxia rep: 5

Results for COc1ccc(-c2oc3cccnc3c2-c2ccc(OC)nc2)cc1 ?
Rv3671c inh: -6; Mtb UGM inh: 1; Mtb hypoxia rep: 5; Mtb FBA inh: 139*; FadD28 FP inh: -3; GDH-TPI counter: 8

What do the screens show for `Cc1cc(C)c2c(N)c(C(=O)NNC(=O)c3ccccc3)sc2n1`?
Rv3671c inh: 16; Mtb UGM inh: 1; Mtb hypoxia rep: -6; Mtb FBA inh: 6; FadD28 FP inh: -3; GDH-TPI counter: 3

How did Cc1ncc(CO)c(C=NNC(=S)Nc2ccc(Cl)c(Cl)c2)c1O do in these assays?
Mtb hypoxia rep: 7

How did COC(=O)C1=C(c2cc3ccccc3o2)CC2CCC1N2C(=O)N1CCC(O)CC1 (stereo not given) do in these assays?
Mtb hypoxia rep: 9

How did COc1ccc2c(c1)-c1ccccc1S(=O)(=O)N2C(C)=O do in these assays?
Rv3671c inh: 0; Mtb UGM inh: -1; Mtb hypoxia rep: 11; Mtb FBA inh: 31*; FadD28 FP inh: 2; GDH-TPI counter: 13

What do the screens show for `CN1c2ccccc2-c2nc3ccccc3n2C1c1cccs1` (stereo not given)?
Rv3671c inh: -3; Mtb UGM inh: -1; Mtb hypoxia rep: 3; Mtb FBA inh: active; FadD28 FP inh: -4; GDH-TPI counter: 4

Results for CCOC(=O)c1c(-c2ccccc2)cn2ccccc12 ?
Rv3671c inh: -2; Mtb UGM inh: 2; Mtb FBA inh: 168*; FadD28 FP inh: -4; GDH-TPI counter: 11

What do the screens show for `COc1ccccc1-c1ccc(C(=O)O)o1`?
Rv3671c inh: 8; Mtb UGM inh: -1; Mtb FBA inh: 131*; FadD28 FP inh: -1; GDH-TPI counter: 5

Results for CC(=O)c1c(COC(=O)c2cccc(C)c2)nc2ccccc2[n+]1[O-] ?
Rv3671c inh: 3; Mtb UGM inh: 0; Mtb hypoxia rep: 5; Mtb FBA inh: 2; FadD28 FP inh: -2; GDH-TPI counter: 31*

How did O=C1CC(c2ccc(O)c(O)c2)Oc2cc(O)cc(O)c21 (stereo not given) do in these assays?
Rv3671c inh: -10; Mtb UGM inh: 1; Mtb FBA inh: 6; FadD28 FP inh: -5; GDH-TPI counter: 31*

How did CC(=O)c1ccc(-c2ccc(C(=O)N3CCC(C(N)=O)CC3)o2)cc1 do in these assays?
Rv3671c inh: -4; Mtb UGM inh: 5; Mtb hypoxia rep: 6; Mtb FBA inh: 118*; FadD28 FP inh: 0; GDH-TPI counter: 30

What do the screens show for `COc1ccc(/C=C2\SC(=O)N(CC(=O)NC3CCS(=O)(=O)C3)C2=O)cc1` (stereo not given)?
Rv3671c inh: 2; Mtb UGM inh: 2; Mtb hypoxia rep: 5; Mtb FBA inh: 5; FadD28 FP inh: -1; GDH-TPI counter: 39*

What do the screens show for `CN1/C(=C\C=C(C#N)C#N)C(C)(C)c2ccccc21`?
Rv3671c inh: 2; Mtb UGM inh: 72*; Mtb hypoxia rep: -7; Mtb FBA inh: -4; FadD28 FP inh: -2; GDH-TPI counter: 9

What do the screens show for `CCn1nc(C)c(C=NNC(=O)c2cccc(OC)c2)c1C`?
Mtb hypoxia rep: 7

How did COc1ccc(/C=C/C(=O)c2ccc(O)cc2)cc1 do in these assays?
Rv3671c inh: -7; Mtb UGM inh: -2; Mtb FBA inh: 5; FadD28 FP inh: -2; GDH-TPI counter: 29

What do the screens show for `COC(=O)Cn1c(=O)c2c(n(Cc3ccccc3)c1=O)N/C(=C/c1ccc(OC)cc1)C2=O`?
Rv3671c inh: 1; Mtb UGM inh: 1; Mtb hypoxia rep: 8; Mtb FBA inh: -1; FadD28 FP inh: 2; GDH-TPI counter: 41*

What do the screens show for `O=[N+]([O-])c1ccccc1S(=O)(=O)Oc1ccc(C=Nn2cnnc2)cc1`?
Mtb hypoxia rep: 7

What do the screens show for `CC(=O)NCCNc1nc2cc(-c3ccc(C)cc3)sc2c(=O)n1C`?
Mtb FBA inh: 3; FadD28 FP inh: -6; GDH-TPI counter: 18

What do the screens show for `CCOc1cc(/C=C/C(=O)c2ccc(O)cc2)ccc1OCC(=O)N(C)C`?
Rv3671c inh: -7; Mtb UGM inh: 0; Mtb hypoxia rep: 3; Mtb FBA inh: -3; FadD28 FP inh: -4; GDH-TPI counter: 47*

What do the screens show for `O=C(N/N=C/C=C/c1ccccc1)c1cccc(Br)c1`?
Rv3671c inh: 10; Mtb UGM inh: 3; Mtb FBA inh: -6; FadD28 FP inh: -2; GDH-TPI counter: 65*

How did CC(C)(C)S(=O)(=O)C(C#N)=NNc1ccc(C#N)cc1 do in these assays?
Mtb hypoxia rep: 18

What do the screens show for `O=C1NC(=O)N(c2ccc(Cl)cc2)C(=O)/C1=C/c1coc2ccc(O)cc2c1=O`?
Rv3671c inh: -7; Mtb UGM inh: 0; Mtb hypoxia rep: 0; Mtb FBA inh: 0; FadD28 FP inh: 3; GDH-TPI counter: 22

Results for CC(=NCc1ccccc1)c1ccc(O)cc1O ?
Mtb FBA inh: -1; FadD28 FP inh: -1; GDH-TPI counter: 34*

How did O=C(COC(=O)c1cc(-c2cccs2)nc2ccccc12)NCc1ccco1 do in these assays?
Rv3671c inh: -19; Mtb UGM inh: -1; Mtb FBA inh: 45*; FadD28 FP inh: -7; GDH-TPI counter: 8

Results for Oc1ccc(/C=N/Nc2ccc(Cl)nn2)cc1O ?
Rv3671c inh: 4; Mtb UGM inh: 2; Mtb FBA inh: 1; FadD28 FP inh: 0; GDH-TPI counter: 32*

How did O=C(/C=C/c1ccccc1)NC(=S)NNC(=O)c1cnccn1 do in these assays?
Rv3671c inh: 5; Mtb UGM inh: 0; Mtb FBA inh: 5; FadD28 FP inh: -1; GDH-TPI counter: 41*

Results for Cc1cc(=O)[nH]c(N/N=C/c2ccc(Br)s2)n1 ?
Rv3671c inh: 14; Mtb UGM inh: 4; Mtb FBA inh: -4; FadD28 FP inh: -4; GDH-TPI counter: 42*
